# According to ChEMBL document CHEMBL1157539, “Thousands of chemical starting points for antimalarial lead identification” (Nature, 2010):
# Tests used:
# Format in all cases: functional
# Plasmodium falciparum [1] = test: GSK_TCMDC: Inhibition of Plasmodium falciparum 3D7 in whole red blood cells, using parasite LDH activity as an index of growth. Test compounds present at 2uM
# Plasmodium falciparum [2] = test: GSK_TCMDC: Inhibition of Plasmodium falciparum Dd2 in whole red blood cells, using parasite LDH activity as an index of growth. Test compounds present at 2uM
# HepG2 = test: GSK_TCMDC: Percent inhibition of human HepG2 cell line. Test compounds present at 10uM.
Compound,Inhibition (Plasmodium falciparum [1]) [%],Inhibition (Plasmodium falciparum [2]) [%],Inhibition (HepG2) [%]
O=C(/C=C/c1ccc([N+](=O)[O-])cc1)N1CCC(NS(=O)(=O)c2ccc(Br)cc2)CC1,93,5,0
Cc1cccc(C(=O)Nc2ccnc(N3CCC(N(C)Cc4cccc(C#N)c4)CC3)c2)c1.O=C(O)C(F)(F)F,100,52,5
CCCCC(=O)Nc1ccc(Nc2nc(C)cc(N3CCCC3)n2)cc1,100,67,38
O=C(C=Cc1ccc(Cl)c(Cl)c1)NCCCCCN1CCC(CCCNC(=O)c2ccc3c(c2)OCO3)CC1,98,64,38
O=C(NCC1CCC(CNCCCc2ccccc2)CC1)Nc1ccc(Cl)c(Cl)c1 (centres undefined),99,2,26
CCCCCn1c(Sc2ccc(C#N)c([N+](=O)[O-])c2)nnc1-c1cccc(Cl)c1,95,75,4
O=C1OC(c2ccccc2)(c2ccccc2)CN1C1CCN(Cc2ccc(O)c(Cl)c2)C1 (centres undefined),100,93,10
CC(C)NCc1ccc(-c2ccc(NC(=O)c3ccc(C#N)cc3)cc2)cc1.O=C(O)C(F)(F)F,90,0,23
CN(C)c1ccc(N2C(N)=NC(N)=NC23CCCC3)cc1.Cl,97,0,1
Cc1cc(N2CCCC2)nc(NC(=N)Nc2cccc(C(F)(F)F)c2)n1,100,100,33
COc1cccc(CNC(=O)c2cccc(-c3cccc(CN4CCC(N5CCCC5)CC4)c3)n2)c1.O=C(O)C(F)(F)F,100,76,22
CC(=O)c1sc2ccccc2c1O,91,0,14
COc1ccc(C(O)CNC(C)CCc2ccc(F)cc2)cc1C(F)(F)F.Cl (centres undefined),99,98,92
CC(=O)Nc1ccc(OCCCCN(Cc2ccccc2C(F)(F)F)c2ccc(C#N)c(C(F)(F)F)c2)cc1,80,47,0
Br.Cc1ccc(OCCCCON2C(=N)N=C(N)NC2(C)C)cc1C,94,97,61
Cc1nc2c(c(C)nn2C(C)(C)C)c(C)c1CCC(=O)Nc1ccc(CN2CCCC2)cc1,89,5,1
O=C(NCc1cccc(Br)c1)c1ccc(CNC2CCN(Cc3ccccc3)CC2)cc1.O=C(O)C(F)(F)F,100,49,3
Cc1cc(N2CCC(NS(=O)(=O)c3ccc(F)cc3)CC2)nc(Nc2cccc(C#N)c2)n1.O=C(O)C(F)(F)F,97,65,20
COc1ccc(NC(=O)[C@H](CC(C)C)Nc2cc(C)nc(NCCc3cccs3)n2)cc1.O=C(O)C(F)(F)F,100,68,5
CCCC(CNCc1cccc(SC(F)(F)F)c1)CNc1cc(=O)c2ccccc2[nH]1 (centres undefined),100,87,5

Compound,Inhibition (Plasmodium falciparum [1]) [%],Inhibition (Plasmodium falciparum [2]) [%],Inhibition (HepG2) [%]
CC(CN(C)C)C(=O)Nc1cccc(-c2ccc(-c3nc4cc(F)ccc4[nH]3)cc2)c1 (centres undefined),100,100,11
Cc1cc(I)ccc1Nc1nc2nonc2nc1Nc1ccc(I)cc1C,100,96,78
O=C(Nc1ccc2ccccc2c1)N(CCCn1ccnc1)Cc1csc(-c2ccc(CNCc3ccccc3)cc2)n1.O=C(O)C(F)(F)F,99,53,10
CC(C)(C)CC(C)(C)c1ccc(O)c(C(=O)Nc2cccc([N+](=O)[O-])c2)c1,95,97,49
C=CCOC(=O)N1CCC(CNCc2cccc(-c3ccc(-c4nc5cc(C(F)(F)F)ccc5[nH]4)cc3)c2)C1.O=C(O)C(F)(F)F (centres undefined),100,96,28
CCCCCCCN1CCC(CC(=O)Nc2ccnc3ccc(OC)cc23)C(CC)C1 (centres undefined),100,75,14
COc1csc2cc(Br)ccc12,100,0,6
Cl.O=C(NCCCCN1CCC(O)(c2ccc(Cl)cc2)CC1)c1ccc(Br)cc1,82,48,41
CC(=O)Nc1cccc(NC(=O)CSc2ccc(-c3nc4ccccc4[nH]3)cn2)c1,97,73,22
O=C(/C=C/c1ccc([N+](=O)[O-])cc1)N1CCC(NS(=O)(=O)c2ccc(F)cc2)CC1,96,0,0
Cl.N#Cc1ccc2c(c1)CCN(CCC1CCC(NC(=O)/C=C/c3nc4ccccc4s3)CC1)CC2 (centres undefined),90,0,6
COc1ccc(CCNC(=O)c2ccc(-n3cc(NC(=O)c4cccnc4)cn3)cc2)cc1OC,90,89,17
CC(=O)c1cccc(NC(=O)C2c3ccccc3C(=O)N(CC(C)C)C2c2cccs2)c1 (centres undefined),100,100,11
CCCCc1cc(NCc2ccncc2)nc(Nc2ccccc2)n1,96,4,0
O=C1CN(C(=O)CCC2CCCC2)C(c2ccc(F)cc2)c2cc(F)ccc2N1 (centres undefined),100,75,12
COc1cc2nccc(Nc3ccc4c(cnn4Cc4cccc(F)c4)c3)c2cc1OC.Cl,100,99,29
O=C(Nc1ccccc1)Nc1cccc(-c2nn3c(OCC4CCCCN4)cccc3c2-c2ccncc2)c1 (centres undefined),97,82,9
COc1ccccc1NC(=O)c1cc(C(=O)c2cc(Cl)ccc2O)cn(-c2ccccc2OC)c1=O,92,31,9
O=C(O)c1cccnc1Sc1ccc(Cl)cc1,100,4,5
O=C(Nc1ccc(C(=O)OCC(c2ccccc2)c2ccccc2)cc1)N[C@@H](Cc1ccc(O)cc1)C(=O)NC1CCN(Cc2ccc(O)cc2)C1.O=C(O)C(F)(F)F (some centres undefined),96,0,0

Compound,Inhibition (Plasmodium falciparum [1]) [%],Inhibition (Plasmodium falciparum [2]) [%],Inhibition (HepG2) [%]
CC(C)CNCc1ccc(OCc2cccc(COc3ccc(CNCC(C)C)cc3I)c2)c(I)c1.Cl,98,84,23
CC(CN1CCN(C)CC1)C(=O)Nc1ccc(-c2ccc(-c3nc4cc(C(F)(F)F)ccc4[nH]3)cc2)cc1 (centres undefined),100,100,19
CCNc1cc(C(=O)N[C@@H](Cc2ccccc2)[C@H](O)CNC2(CCC(C)C)CC2)cc(N2CCCCS2(=O)=O)c1.Cl,90,52,6
CCN(CC)CCN(CCN(CC)CC)c1ccc(-c2nc3cc(Cl)c(Cl)cc3[nH]2)cc1,100,97,9
CCn1ccc2c(N3CCCC3=O)cc(C(=O)N[C@@H](Cc3ccccc3)[C@H](O)CNCc3cccc(OC)c3)cc21,94,92,4
CC(C)(CNCc1ccc(Cl)cc1)c1nc(-c2ccc(Cl)c(O)c2)c(-c2ccncc2)[nH]1.Cl,100,98,86
C(=NNc1nc2ccccc2[nH]1)c1ccccc1OCc1ccccc1,100,90,15
Cc1cccn2c(=O)c3cc(C(=O)NC(C)c4ccccc4)c(=N)n(CCc4ccccc4)c3nc12 (centres undefined),100,82,5
Cc1ccc(F)c(CN2CCC(N3CC(c4ccccc4)(c4ccccc4)OC3=O)CC2)c1Cl,95,89,11
CCc1cn2c3c(cc(C(=O)N[C@@H](Cc4cc(F)cc(F)c4)[C@H](O)CNC4CCCCC4)cc13)N(C)S(=O)(=O)CC2.O=CO,100,99,9
CNCCNCc1ccc(-c2ccc(-c3nc4cc(F)ccc4[nH]3)cc2)cc1.O=C(O)C(F)(F)F,98,97,30
CO.Cc1nc(N)nc(N)c1OCc1cccc2c1ccc1ccccc12.Cl,95,16,54
O=C(Nc1ccc(Cl)cc1)Nc1ccc(Cn2ncc(N3CCCNCC3)c(Cl)c2=O)cc1.O=C(O)C(F)(F)F,85,11,49
O=C(NC1CC1)c1ccc(Cn2c(SCc3cccc(Cl)c3)nc3ccccc3c2=O)cc1,90,70,2
Cc1cc(N[C@@H](CC(C)C)C(=O)NCCc2ccccc2)nc(NCCc2cccs2)n1.O=C(O)C(F)(F)F,89,16,0
COc1ccc2c(=NN=Cc3ccc(OC)c4ccccc34)cc(C)[nH]c2c1,100,99,3
CN(CCCCNC(=O)c1ccc(-c2ccccc2)cc1)C1CCc2c(O)cccc2C1.O=C(O)C(=O)O (centres undefined),100,21,24
CCCCc1ccc(-c2ccc(-c3c(C)[nH]c(C)c(Br)c3=O)cn2)cc1.Cl,98,96,0
